Sampled rows, rich in hits. Any-hit rate of the full collection: about 11%.
CBFb RUNX1 block: qHTS Assay for Compounds Blocking the Interaction Between CBF-beta and RUNX1 for the Treatment of Acute Myeloid Leukemia | Potency, µM (series often up to 59.8 µM), most hits filed as inhibitors | AlphaScreen CBFb-His/RUNX1-biotin binding, biochemical | AID 1477, 2009 | 230,000 tested, under 10 active
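Read-out: AlphaScreen. Format: His-CBF-beta with biotinylated RUNX1 (30 nM each) preincubated 20 min, compound 15 min, Ni-chelate plus streptavidin beads 90 min; room temperature throughout.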
ALDH1A1 block: qHTS Assay for Inhibitors of Aldehyde Dehydrogenase 1 (ALDH1A1); 220,000 compounds, 7.3% hits; Purified ALDH1A1, NADH fluorescence, propionaldehyde substrate; Potency, µM (doses to about 75.3 µM), usual class: inhibitors; active means well fitted inhibition curve with a large enough effect, not every such curve was filed as active; inconclusive means small, poorly fitted or top-dose-only effect, or another doubt; inactive means no such curve, though single readings can be large or run the other way
Target sequence (P00352 whole entry, looked up): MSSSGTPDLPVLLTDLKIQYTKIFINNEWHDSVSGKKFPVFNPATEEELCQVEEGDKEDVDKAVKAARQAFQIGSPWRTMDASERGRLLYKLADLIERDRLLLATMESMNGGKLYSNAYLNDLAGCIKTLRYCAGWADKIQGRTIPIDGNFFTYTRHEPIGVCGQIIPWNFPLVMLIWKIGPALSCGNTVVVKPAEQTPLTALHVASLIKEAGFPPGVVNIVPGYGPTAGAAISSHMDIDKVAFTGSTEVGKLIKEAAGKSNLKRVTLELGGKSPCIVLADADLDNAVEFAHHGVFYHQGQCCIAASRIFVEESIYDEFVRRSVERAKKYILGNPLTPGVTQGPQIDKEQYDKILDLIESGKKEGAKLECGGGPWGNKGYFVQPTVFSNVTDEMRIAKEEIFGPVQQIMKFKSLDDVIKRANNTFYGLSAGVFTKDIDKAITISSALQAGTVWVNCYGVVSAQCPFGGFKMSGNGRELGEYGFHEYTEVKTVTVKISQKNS
HPGD block: qHTS Assay for Inhibitors of HPGD (15-Hydroxyprostaglandin Dehydrogenase); purified HPGD, NADH fluorescence kinetic, PGE2 substrate; Potency, µM, actives largely listed as inhibitors; 150,000 compounds, 4.3% hits; AID 894, 2007; active means well fitted inhibition curve with a large enough effect, not every such curve was filed as active; inconclusive means small, poorly fitted or top-dose-only effect, or another doubt; inactive means no such curve, though single readings can be large or run the other way
Target sequence (P15428 whole entry, looked up): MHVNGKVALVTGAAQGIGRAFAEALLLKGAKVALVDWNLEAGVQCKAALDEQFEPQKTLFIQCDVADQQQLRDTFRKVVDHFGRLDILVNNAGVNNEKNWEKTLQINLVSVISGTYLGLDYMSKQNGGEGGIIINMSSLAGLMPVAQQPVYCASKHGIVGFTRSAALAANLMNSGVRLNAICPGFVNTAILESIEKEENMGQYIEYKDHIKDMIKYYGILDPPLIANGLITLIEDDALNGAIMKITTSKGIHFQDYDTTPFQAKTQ
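20 nM HPGD preincubated 15 min at room temperature with compound in 50 mM Tris-HCl pH 8, 0.01% Tween 20. Started with 1 mM NAD+ and 30 uM prostaglandin E2; NADH fluorescence (360/450 nm) read 5 times over 30-s intervals, last minus first.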
PNC inhibitor: High Content Assay for Compounds that inhibit the Assembly of the Perinucleolar Compartment; activity change (PNC), negative = inhibition, % at 10 µM; PC3M PTB-GFP, PNC prevalence imaging, 16 h; stronger effect = lower value; 140,000 compounds, 3.1% hits; AID 2417, 2010;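 active means readout at or below -70, meaning at least 70% loss of cells showing the perinucleolar compartment, a nuclear body marking cancer cells; inconclusive means readout between -30 and a set limit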
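PC3M cells stably expressing PTB-GFP, 750–1000 cells/well, treated 16 h at 37 °C with compound (23 nl of library stock), in duplicate. After paraformaldehyde fixation and Hoechst stain, imaged at 20x; PNC prevalence scored by image analysis.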
HTT aggregate: qHTS Multiplex Assay to Identify Dual Action Probes in a Cell Model of Huntington: Aggregate Formation (GFP). PC12 HttQ103-GFP aggregates, Acumen cytometry, 40 h. Potency, µM (doses to about 46.1 µM), usual class: inhibitors. 220,000 compounds, 1.1% hits; further: nearly all actives have a fitted effect of over 60% in size
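Aggregates are detected as GFP objects 1–25 µm with signal 6 STDEV over background in lysates of induced PC12 cells. These carry Huntingtin exon 1 with 103 glutamines fused to GFP under an ecdysone promoter; compounds titrated.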
HTT cytoprotect: qHTS Multiplex Assay to Identify Dual Action Probes in a Cell Model of Huntington: Cytoprotection (ATP); 230,000 compounds, 0.14% hits; AID 1471, 2008; Potency, µM (top dose mostly 56.4 µM), actives largely listed as activators; PC12 HTT-Q103 induced, cytoprotection, ATP luminescence, 40 h; further: nearly all actives have a fitted effect of over 45% in size
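Readout: ATPlite luminescence (ATP level). Model: stable PC12, inducible Htt exon1 Q103-GFP. Inducer: tebufenozide, 100 nM final. Compounds: dose series. No G418 in medium.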
Of the large screens only hits and unclear results are named; the others gave an inactive call. Unless noted, the call rests on the fitted dose curve; in most records, active means well fitted curve in the direction sought with a large enough effect; inconclusive means small, poorly fitted or top-dose-only effect, or another doubt; inactive means no such curve, though single readings can be large; an effect the other way counts as inactive or inconclusive.

CC(=O)N(C)c1ccc(NC(=O)c2ccccc2C(=O)O)cc1	ALDH1A1 block inconclusive, PNC inhibitor -117
Nc1nc2c(nc(Br)n2C2O[C@H]3COP(=O)(O)O[C@@H]3C2O)c(=O)[nH]1 (some centres undefined)	none (no result: PNC inhibitor, HTT aggregate, HTT cytoprotect)
O=C1NC(=S)N/C1=C\c1ccccc1OCc1ccc(C(=O)O)cc1	none (no result: ALDH1A1 block, HPGD block, PNC inhibitor)
COc1cccc2cc(C(=O)N3CCc4ccccc4C3)c(=O)oc12	HPGD block 7.94µM, PNC inhibitor inconclusive
O=c1[nH]cnc2c1sc1nc(-c3ccccc3)c3c(c12)CCCC3	none
Cc1cc(SCC(=O)N/N=C/c2ccc(O)c(O)c2)c(C)cc1Br	HPGD block 2.8µM, HTT aggregate inconclusive
COc1ccc(OC)c(NC(=O)N2CCCC(C(=O)c3ccccc3OC)C2)c1 (centres undefined)	ALDH1A1 block 12.6µM (no result: HPGD block, PNC inhibitor)
Cc1noc(C)c1CSc1nc2ccccc2c(=O)n1-c1ccc(F)cc1F	ALDH1A1 block 8.9µM, PNC inhibitor inconclusive
C=CCOc1ccc(CN(C)CC(=O)N(CC(C)C)c2c(N)n(CC(C)C)c(=O)[nH]c2=O)cc1	PNC inhibitor -101
CCN(CC)S(=O)(=O)c1ccc(N2CCOCC2)c(NC(=O)Cc2ccccc2F)c1	ALDH1A1 block inconclusive
C=CCCC(=O)Nc1nc(C)c(-c2csc(Nc3cc(OC)ccc3OC)n2)s1	HTT aggregate 10µM
CC(=O)OCC1O[C@@H](O[C@@H]2C[C@H]3C(C)(C)[C@H](OC(C)=O)CC[C@]3(C)[C@H]3CC[C@]45C[C@]4(CC[C@H]5[C@@H](C)C[C@@H](O)[C@H](O)C(C)(C)O)[C@@]32C)[C@H](O)[C@@H](O)[C@@H]1O (some centres undefined)	PNC inhibitor -115, HTT aggregate inconclusive (no result: HTT cytoprotect)
C#CCOC(=O)NC(/C=C/CCCC)c1ccccc1 (centres undefined)	none (no result: PNC inhibitor, HTT aggregate)
O=C(NCCN1CCOCC1)C1(C(F)(F)F)C/C(=C\CCO)CCCO1 (centres undefined)	none (no result: ALDH1A1 block, HPGD block, PNC inhibitor, HTT aggregate, HTT cytoprotect)
O=C(CCc1nc2ccccc2[nH]c1=O)OCc1ccc(S(=O)(=O)N2CCOCC2)cc1	ALDH1A1 block inconclusive
O=C1CC(c2ccc3c(c2)OCO3)c2cc(O)ccc2O1 (centres undefined)	CBFb RUNX1 block inconclusive, ALDH1A1 block inconclusive, HPGD block 40µM (no result: PNC inhibitor, HTT aggregate)
c1ccc2c(c1)CCC[C@@H]2C1=NCCN1	none (no result: PNC inhibitor)
O=c1c2c(nc3c(-c4ccc(Cl)cc4)c[nH]n13)CCCC2	HPGD block inconclusive, HTT aggregate 7.1µM
Cc1oc(-c2ccc(Cl)cc2)nc1CN1CCCC(C(=O)NCc2ccco2)C1 (centres undefined)	PNC inhibitor inconclusive
CCn1c(SCC(=O)NC(=O)NCc2ccco2)nc2sc(C)c(C)c2c1=O	ALDH1A1 block 8.9µM, HPGD block inconclusive, HTT aggregate inconclusive
CCOC(=O)N1CCN(C2CC(=O)N(c3ccccc3)C2=O)CC1 (centres undefined)	none
O=C(NC1=NCCS1)c1sc2cc(F)ccc2c1Cl	none
CC(C)c1cc(C(=O)Nc2sc3c(c2C#N)CCC3)no1	ALDH1A1 block 18µM, HPGD block inconclusive
CC(=O)NC(=S)Nc1ccc(N2CCOCC2)c(S(=O)(=O)Nc2cc(Cl)ccc2Cl)c1	ALDH1A1 block 0.355µM, HTT cytoprotect inconclusive (no result: HPGD block, PNC inhibitor)
O=C(CCn1nnc2ccccc21)Nc1nnc(Cc2ccccc2)s1	ALDH1A1 block inconclusive, HPGD block 32µM
CO[C@@H]1COC(=O)[C@@H](CCSC)NC(=O)C/C=C\[C@@H](C)COC(=O)CCC[C@H]1C	none (no result: HPGD block, PNC inhibitor, HTT aggregate)
CCOC(=O)COc1cccc2c(=O)n(CC(=O)N3CCC(C)CC3)ccc12	none (no result: HPGD block, PNC inhibitor)
CCC1=C2CC[C@H]3C(=O)N(c4ccccc4)C(=O)[C@H]3[C@H]2[C@@]2(Cc3ccccc3)C(=O)N(CC(=O)OC)C(=O)N2C1=O	none (no result: PNC inhibitor, HTT aggregate)
C=CCOC(=O)c1cc(-c2ccc(/C=C3\C(=O)NC(=O)C(C#N)=C3C)o2)ccc1Cl	CBFb RUNX1 block inconclusive, ALDH1A1 block 10µM, HPGD block 16µM, PNC inhibitor inconclusive
Cc1c(N)cccc1Cl	ALDH1A1 block inconclusive, HTT cytoprotect inconclusive (no result: PNC inhibitor, HTT aggregate)
O=C(COc1ccccc1)NC(=S)Nc1cccc(NC(=O)c2ccccc2Cl)c1	ALDH1A1 block 10µM (no result: HPGD block)
COc1ccc(CNc2ccnc(-c3ccccc3OC)n2)c(OC)c1	none (no result: CBFb RUNX1 block, HPGD block, PNC inhibitor, HTT aggregate)
CC(=O)OC[C@@H]1O[C@@H](O/N=C2/C[C@@H](O)[C@@H](O)[C@@H]3[C@@H]4C(=O)N(C[C@@H]5CCCO5)C(=O)[C@H]4CC[C@@H]23)[C@H](OC(C)=O)[C@H](OC(C)=O)[C@@H]1OC(C)=O	none (no result: HPGD block, PNC inhibitor, HTT aggregate)
Cc1cccc(-c2noc(CCC(=O)NCc3ccco3)n2)c1	none
COc1ccc(C(=O)c2ccc(N3CCN(C4CC(=O)NC4=O)CC3)cc2)cc1F (centres undefined)	ALDH1A1 block 8.9µM, HPGD block inconclusive
Cc1ncc([N+](=O)[O-])n1CCOC(=O)NC(NCc1ccccc1Cl)C(Cl)(Cl)Cl (centres undefined)	none
O=C(NC1CCCC1)C(c1ccncc1)N(Cc1ccccc1)C(=O)Cc1cccs1 (centres undefined)	ALDH1A1 block inconclusive
CSCCNC(=O)c1ccc(C(C)(C)C)cc1	HPGD block 14.1µM
COc1ccc(-n2c(-c3ccccc3)c[n+]3c2CCC3)cc1	none (no result: ALDH1A1 block, HPGD block, PNC inhibitor)
Cc1n[nH]c(=O)nc1NCC1CCCO1 (centres undefined)	ALDH1A1 block inconclusive, HPGD block 28µM
Cc1cc(Br)ccc1OCC(=O)N1CCCCCC1	ALDH1A1 block inconclusive, HPGD block 40µM
COc1ccc(C(=O)NC(=S)Nc2ccccc2N2CCOCC2)cc1[N+](=O)[O-]	ALDH1A1 block 7.08µM (no result: HTT cytoprotect)
Nc1cc(C(=O)O)ccc1N1CCCCC1	PNC inhibitor -100
Cc1ccc(N2CC(C(=O)N/N=C/c3cccc([N+](=O)[O-])c3)CC2=O)cc1 (centres undefined)	PNC inhibitor -83
c1ccc(/C(=N/Nc2nc3ccccc3s2)c2ccccn2)cc1	ALDH1A1 block inconclusive (no result: CBFb RUNX1 block, PNC inhibitor, HTT aggregate)
COCCCNC(=O)CNC(=S)N(Cc1ccccc1F)C1CCCCC1	ALDH1A1 block 14.1µM
Cn1c(=O)c2c(nc(NCc3ccc4c(c3)OCO4)n2Cc2ccccc2F)n(C)c1=O	ALDH1A1 block 13µM, HTT aggregate inconclusive
O=C1Nc2cc3c(cc2Sc2ccccc21)OCCO3	none
O=c1c(-c2cccc(Cl)c2)nc2cncnc2n1Cc1ccccc1Cl	HTT cytoprotect inconclusive (no result: CBFb RUNX1 block, PNC inhibitor, HTT aggregate)

Screening data: PubChem, National Center for Advancing Translational Sciences (NCATS)
